Data from PubChem BioAssay AID434973 (Sanford-Burnham Center for Chemical Genomics, 2010).
Hit rate of the full screen: of about 330,000 compounds, about 4,900 (1.5%) were called active. The sample holds actives, similar compounds and a random draw of the others, so the mix is not that of the screen.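 The calls were made as follows: active = inhibition above about 50% at the single test dose (limit read from the data); inactive = the rest.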

Each compound was assayed against Sentrin-specific protease 7 (Homo sapiens) (UniProt Q9BQF6) (assay: SENP7 protease inhibitors, primary screen, biochemical, luminescence, uHTS (AID 434973;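 also: plate controls were DMSO with enzyme for no effect and no enzyme buffer wells for full effect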)). Settings: recombinant SENP7, Z-RLRGG-aminoluciferin luminescence, 40 min; at 5 µM; active compounds read high.

SMILES | inhibition
O=c1c2c(nc3cc(-c4cccc(Cl)c4)[nH]n13)CCCC2 | 66.7% (active)
Cc1cccc(NC(=O)CSc2nc3c(c(=O)[nH]2)CCC3)c1C | -1.39% (inactive)
COc1ccccc1C(=O)NNC(=O)c1ccc(NC(=O)c2ccccc2)cc1 | 11.6% (inactive)
C/C(=N\Nc1nc2ccccc2[nH]1)c1cccs1 | 65.2% (active)
COc1cccc(NC(=O)CN(C)CC(=O)Nc2ccc3c(c2)CCC3)c1 | 10.1% (inactive)
O=C(c1ccccc1F)N(Cc1ccccc1)Cc1ccccc1 | -9.2% (inactive)
Cc1cc(C)nc(-n2ncc3c2CC(c2ccc(C(C)C)cc2)CC3=O)n1 (stereo not drawn) | 9.11% (inactive)
COc1ccc(C(=O)OCC(=O)c2cc(C)n(CC3CCCO3)c2C)cc1[N+](=O)[O-] (stereo not drawn) | -9.42% (inactive)
Cc1nc(N2CCCCC2)sc1C=O | 11.3% (inactive)
CCOC(=O)c1ccc(Nc2cc3ccccc3c(=O)[nH]2)cc1 | 84.1% (active)
COc1ccc(CNC(=O)COc2ccccc2C(=O)c2cnn(-c3ccccc3)c2)cc1OC | 60.9% (active)
CN(C(=O)Nc1ccc(Cl)cc1)n1cnc2ccccc2c1=O | -9.71% (inactive)
O=C(Nc1ncc([N+](=O)[O-])s1)C1COc2ccccc2O1 (stereo not drawn) | 96.7% (active)
CC12CN(Cc3ccccc3)CC(C)(CN(Cc3ccccc3)C1)C2=NO | -9.93% (inactive)
CCC(=O)Nc1ccc2nn(-c3ccc(F)cc3)nc2c1 | 81.9% (active)
Cc1ccc(-c2ccc(/C=C(\C#N)C(N)=S)o2)c([N+](=O)[O-])c1 | 2.25% (inactive)
CCOC(=O)CSc1nnc(-c2cccc(Br)c2)o1 | -6.07% (inactive)
COc1ccccc1OCc1nc2ccccc2s1 | 97.3% (active)
CN1CCN(CCNC(=O)Nc2ccccc2[N+](=O)[O-])CC1 | -10.6% (inactive)
O=S(=O)(NCc1ccccc1Br)c1ccccc1Br | 2.03% (inactive)
Cc1ccc(C)c(N2C(=O)CS/C2=N\NC(=O)c2ccccc2Cl)c1 | -12.9% (inactive)
Cc1sc(NC(=O)c2ccc3ncsc3c2)c(C(N)=O)c1C | 77.9% (active)
Cc1ccc(CNC(=O)C2CCCN2C(=O)NCc2ccccc2)cc1 (stereo not drawn) | -3.49% (inactive)
Oc1ccc(N=Nc2nccs2)c(O)c1 | 74.3% (active)
COC(=O)c1ccc(COc2ccc(C#N)cc2)o1 | 0.574% (inactive)
O=C(CN1C(=O)c2ccc([N+](=O)[O-])cc2C1=O)Nc1nnc(C2CC2)s1 | -1.7% (inactive)

SMILES | inhibition
O=C(N[C@@H](Cc1ccccc1)C(=O)OCc1ccccc1)c1nc[nH]c1C(=O)N[C@@H](Cc1ccccc1)C(=O)OCc1ccccc1 | 4.7% (inactive)
C(=N/Nc1cc(N2CCOCC2)nc(N2CCOCC2)n1)/c1ccccc1 | 31.9% (inactive)
O=C(COc1cccc(Cl)c1)NCc1ccccc1 | -0.414% (inactive)
COc1ccccc1N1CCN(C(=O)C(=O)N/N=C/c2ccccc2F)CC1 | -1.74% (inactive)
COc1ccc(C(CCN(Cc2ccc(OC)c(OC)c2)C(=O)CCl)c2ccccc2)cc1 (stereo not drawn) | -4.24% (inactive)
COc1ccc(N2CC(C(=O)NCCN3C(=O)S/C(=C\c4cccnc4)C3=O)CC2=O)c(OC)c1 (stereo not drawn) | -2.06% (inactive)
CC(OC(=O)c1cc2ccccc2[nH]1)C(=O)N(C)c1ccccc1 (stereo not drawn) | -10.4% (inactive)
CC(C)(C)c1cc[n+](-c2[nH]c(=O)sc2/C=N/N=C(\[O-])c2ccccc2)cc1 | 1.22% (inactive)
CC(=O)Nc1ccc(S(=O)(=O)N2CCN(S(=O)(=O)c3cccs3)CC2)cc1 | -14% (inactive)
CC(=O)Oc1ccc2c(c1)C(=O)c1ccccc1C2=O | 12.2% (inactive)
Cc1ccc(-c2cc(N)on2)cc1 | -4.29% (inactive)
O=C(CCNC(=O)C1CCN(S(=O)(=O)c2ccccc2)CC1)NC1CC1 | -2.25% (inactive)
O=C(CNC(=O)OCc1ccccc1)NC1CCCCNC1=O (stereo not drawn) | 4.12% (inactive)
CN1C(=O)/C(=N/OC(=O)c2ccccc2Br)c2ccccc21 | 4.98% (inactive)
Fc1ccccc1-c1cc2cc3c(cc2cn1)OCO3 | 77.3% (active)
CCCc1cc(C(=O)Nc2ccc(Cl)cn2)cs1 | 76.6% (active)
COc1ccccc1N=Cc1c(O)c2ccccc2oc1=O | 88% (active)
COC(=O)C1=C(C)NC(=O)/C1=C/c1ccc(CNS(=O)(=O)c2ccc(C)cc2)o1 | -2.86% (inactive)
CC(Oc1ccc(Br)cc1Br)C(=O)NC1CCCC1 (stereo not drawn) | 4.39% (inactive)
O=C(NCCc1ccccc1)C1CC1 | -1.24% (inactive)
S=c1[nH]nc(-c2cc(-c3ccsc3)n[nH]2)n1-c1ccccc1 | 4.56% (inactive)
CN(C)NC(=O)C(NC(=O)c1ccc(N)cc1)C12CC3CC(CC(C3)C1)C2 (stereo not drawn) | -0.0401% (inactive)
O=c1[nH]c(CN2CCOCC2)nc2cc(Cl)ccc12 | 10.2% (inactive)
Cc1cc(=O)[nH]c(S)c1C#N | 7.81% (inactive)
COc1ccccc1C1CCN(C(=S)Nc2ccc(Br)cc2)CC1 | 5.73% (inactive)
CCCc1nc2ccccc2c(=O)n1/N=C/c1ccc(O)c(O)c1 | -1.91% (inactive)

SMILES | inhibition
OC(CNC1CCCC1)COc1ccc(F)cc1 (stereo not drawn) | 7.04% (inactive)
C=CCNC(=S)N1CCN(CCN=Cc2c(C)[nH]n(-c3ccc([N+](=O)[O-])cc3)c2=O)CC1 | 87.2% (active)
CN(C)c1cccc(C(=O)N2CCC(n3nccc3NC(=O)C3CCOC3)CC2)c1 (stereo not drawn) | 9.95% (inactive)
CC(C)CN(Cc1c(O)ccc2c(=O)c(-c3ccccc3)coc12)CC(C)C | 11.8% (inactive)
O=C(COC(=O)c1ccc(O)cc1)Nc1nccs1 | -6.7% (inactive)
COc1ccc(C(=O)Nc2ccccc2C(=O)N/N=C/c2ccccc2OC)cc1 | 64.8% (active)
O=C(Nc1ccc(O)cc1)c1ccc(NC(=O)c2ccco2)cc1 | -10.1% (inactive)
O=C(COc1ccccc1O)NC1CCCC1 | -1.19% (inactive)
COc1ccc(-c2csc(NC(=O)COC(=O)Cc3ccc(Cl)cc3Cl)n2)cc1 | 4.91% (inactive)
CCCC1CC(C)(C(=O)Cn2[nH]c(=O)ccc2=O)OC1=O (stereo not drawn) | -0.683% (inactive)
CC(Sc1sc(=S)sc1SC(C)C(=O)O)C(=O)O (stereo not drawn) | -0.431% (inactive)
CCCCC/C=C/C1=CC(=O)C[C@H](c2ccc(Cl)cc2)C1 | 2.82% (inactive)
C1=C(CCNc2ncnc3c2cnn3-c2ccccc2)CCCC1 | 56.6% (active)
C=CCN(C(=O)Nc1ccc2c(c1)nc(C)n2C)c1ccccc1 | 5.72% (inactive)
CN1C(=O)c2cccc3c(N)ccc(c23)C1=O | -3.67% (inactive)
O=C(N/N=C/c1cccc(O)c1)c1cc2c(ccc3ccccc32)o1 | -13.1% (inactive)
COc1ccc(C(=O)Nc2cccc(NC(=O)c3ccc(OC)cc3OC)n2)c(OC)c1 | 0.763% (inactive)
C=C(Br)Cn1c(CCCC)nc2ccccc21 | 2.52% (inactive)
CCN(CC)C(=O)Cn1cc(S(=O)(=O)CC(=O)NCc2ccc3c(c2)OCO3)c2ccccc21 | -2.79% (inactive)
CN(Cc1ccccc1)C(=O)c1cccc(C(=O)N(C)Cc2ccccc2)c1 | 0.789% (inactive)
COc1cccc(C(=O)NNC(=O)c2cccc(F)c2)c1 | 3.09% (inactive)
COC(=O)c1ccc([C@@H](O)[C@H](C)C(=O)CC(=O)OC(C)(C)C)cc1 | 6.36% (inactive)
COc1ccc(C(CNCC(=O)Nc2ccccc2F)N(C)C)cc1 (stereo not drawn) | 2.72% (inactive)
CCC1CCCCN1CCNC(=O)c1[nH]c(C)c(C(C)=O)c1C (stereo not drawn) | 0.149% (inactive)
CCc1ccc(NC(=O)C(=O)NNC(=O)c2cccs2)cc1 | 51.4% (active)
Cc1cccc(NC(=O)Nc2ccc3c(c2)OCO3)n1 | 17% (inactive)
